PubChem BioAssay (NCATS)
Inconclusive results are not listed. Entries that show only a call come without a potency. The source made the active and inactive calls. The call rests on the fitted dose curve; in most records, active means well fitted inhibition curve with a large enough effect; inconclusive means small, poorly fitted or top-dose-only effect; inactive means flat fitted curve, though single readings scatter.

Molecular target: Calcium and integrin-binding protein 1 (Homo sapiens) (UniProt Q99828)
Sequence (Q99828 whole entry, looked up): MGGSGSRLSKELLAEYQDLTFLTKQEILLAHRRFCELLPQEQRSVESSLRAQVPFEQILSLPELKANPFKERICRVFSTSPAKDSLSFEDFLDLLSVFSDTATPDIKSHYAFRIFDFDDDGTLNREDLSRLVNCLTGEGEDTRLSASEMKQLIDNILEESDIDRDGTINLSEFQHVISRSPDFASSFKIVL
Test: Primary qHTS for Identification of Calcium Integrin Binding Protein 1 (CIB1) Competitor (AID 1508620);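 further: GST tagged CIB1 binding a fluorescein labelled alphaIIb integrin peptide tracer; top concentration of the series differs between compounds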
In short: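 Fluorescence polarization competition: CIB1-GST (1 uM final) preincubated with compound 15 min at room temperature, then FITC-labeled alphaIIb peptide (100 nM final) added for another 15 min. Polarization read at Ex 480/Em 540.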

Compound	Potency
Fc1cnc(-c2ccccc2C(F)F)nc1NCc1ccc(-n2ccnn2)cc1	inactive
N#Cc1ccc(CNc2nc(-c3ccccc3C(F)(F)F)nc3ccccc23)cc1	inactive
Oc1cc(Nc2ccccc2)cc2cccnc12	inactive
CCC(=O)NC(c1cccs1)c1cc([N+](=O)[O-])c2cccnc2c1OC (stereo not given)	inactive
O=C(Nc1ccc(-c2nc3ccccc3[nH]2)cc1)c1ccc(-c2ccccc2)cc1	inactive
COc1ccc(C(=O)N(Cc2ccco2)Cc2ccco2)c(O)c1	inactive
COc1cccc(-c2no[n+]([O-])c2C#N)c1	inactive
COC(=O)Nc1sc2c(c1C(N)=O)CCCC2	inactive
N[C@@H](Cc1ccccc1)C(=O)Nc1ccc(Cl)cc1C(=O)c1ccc[nH]1	inactive
O=S(=O)(c1ccc2c(c1)OCCO2)N1CCN(S(=O)(=O)c2ccccn2)CC1	inactive
COc1ccc(C2Nc3cccc(OC)c3C(=O)N2Cc2ccccc2)cc1COc1ccc(NC(C)=O)cc1 (stereo not given)	inactive
N#CN1CCC(NS(=O)(=O)c2ccc(F)cc2)CC1	inactive
CN(C)c1ccc2nc(NC(=S)N3CCN(c4cccc(C(F)(F)F)c4)CC3)sc2c1	inactive
CC(=O)Nc1sc2c(c1-c1ccccc1)CCNC2	inactive
COc1ccc(Nc2nc(C#N)nc(NC3CCCC3)n2)cc1	inactive
COc1ccc(C(CC(=O)N2CC(C)CC(C)C2)c2c(O)cc(OC)cc2OC)cc1 (stereo not given)	inactive
O=C(c1ccc2c(c1)ncn2-c1ccccc1)N1CCCCC1	inactive
CN(C)[S+](=O)([O-])c1ccc(-c2ccc(=O)n(CC(=O)NCCc3ccccc3)n2)cc1	inactive
CC(=O)c1ccccc1-c1ncc(C)c(NCC2CCN(c3cccnc3)CC2)n1	inactive
N#Cc1cc(NC(=O)Nc2nnc(-c3ccncc3)s2)ccc1Br	inactive
Cc1ccc(-c2ccc(CNc3nc(-c4ccccc4C(C)C)nc4ccccc34)cc2)cn1	inactive
O=c1c2ccccc2nc2sc(Nc3ccc(Sc4ccccc4)cc3)nn12	inactive
Cc1nc(SCC(=O)c2ccc(F)cc2)n[nH]1	inactive
N#Cc1c(-c2ccc(Cl)c([N+](=O)[O-])c2)no[n+]1[O-]	inactive
Cc1ccc(S(=O)(=O)Nc2ccccc2CNc2nc(-c3ccccc3)cs2)cc1	inactive
Oc1cc(Nc2ccncc2)cc2cccnc12	inactive
Cc1ccc(OCCn2c(CCNC(=O)c3ccc([N+](=O)[O-])cc3)nc3ccccc32)cc1	inactive

Compound	Potency
COc1cc(F)cc(F)c1[S+](=O)([O-])N1CCN([S+](=O)([O-])c2ccc3c(c2)OCCO3)CC1	inactive
CCCCn1cnc2cc(C(=O)N3CCCCC3)ccc21	inactive
O=C1Nc2ccccc2C12CC2c1cc(Cl)c(O)c(Cl)c1 (stereo not given)	inactive
CCOC(=O)C1CCN(C(=O)C(C)(C)NC(=O)Nc2ccc3ccccc3c2)CC1	inactive
FC(F)Oc1ccc(C2=Nn3c(nnc3-c3ccccc3C(F)(F)F)SC2)cc1OCC1CC1	inactive
Cc1nc2ccc(Nc3nc(Nc4c(C)cc(C=CC#N)cc4C)nc4nc[nH]c34)cc2s1	inactive
O=C1Cc2cc(S(=O)(=O)N3CCN(c4ccc(Cl)cc4)CC3)ccc2N1	inactive
COc1ccc(C2=Nn3c(nnc3-c3cc(OC)ccc3OC)SC2)cc1	inactive
COc1cc(NS(=O)(=O)c2ccc3ccccc3c2)c2ncccc2c1	inactive
N#Cc1c(-c2ccc(OCCOCCOCCNC(=O)CCCC[C@@H]3SC[C@@H]4NC(=O)N[C@@H]43)cc2)no[n+]1[O-]	inactive
Cc1ccc(OCCn2c(CCNC(=O)Cc3cccc(F)c3)nc3ccccc32)cc1	inactive
COc1ccc([C@H]2[C@H](c3ccccc3)C(=O)N2Cc2ccccc2)cc1COc1ccc(NC(C)=O)cc1	inactive
N#Cc1ccc(-c2ccc(CNc3ccc(N4CCN5CCCCC5C4)cc3)o2)cc1 (stereo not given)	inactive
COc1cccc(C2c3c(ncn(-c4cccc(OC)c4)c3=N)Oc3ccc4ccccc4c32)c1 (stereo not given)	inactive
COc1ccc(C2=Nn3c(nnc3-c3ccccc3OC)SC2)c(OC)c1	inactive
O=[N+]([O-])c1ccc([S+](=O)([O-])N2CCN([S+](=O)([O-])c3ccc4c(c3)OCCO4)CC2)c([N+](=O)[O-])c1	inactive
NC(=O)C1CCN(c2ncc(Br)cn2)CC1	inactive
Cc1c(C(=O)NCC2CCCO2)[nH]c2c1C(=O)CC(c1ccco1)C2 (stereo not given)	inactive
COc1ccc(-c2ccc3ncnc(NCc4ccc(C)o4)c3c2)cc1OC	inactive
Cc1ccc2nc(NC3=NC4(CCCC4)C4=C(CCCC4=O)N3)oc2c1	inactive
Cc1cnc(-c2ccccc2C(C)C)nc1NCc1ccc(C2CCCNC2)cc1 (stereo not given)	inactive
C=CCNc1oc(-c2cccs2)nc1C#N	inactive
COc1cccc(NC(=S)N2CCN(c3ccc4ccccc4n3)CC2)n1	inactive
O=C(OCC#CCSc1nnc(-c2cccc3ccccc23)o1)c1csc2ccccc12	inactive
CCCCN(C)C(=O)Cn1nc(-c2ccc(C(F)(F)F)cc2)ccc1=O	inactive
COC(=O)c1c(-c2ccccc2)no[n+]1[O-]	inactive
Cc1ccc(OCCn2c(CCNC(=O)c3cccc(C#N)c3)nc3ccccc32)cc1	inactive

Compound	Potency
CCOC(=O)Nc1sc2c(c1C(N)=O)CCCC2	inactive
Oc1ccc(CNc2cc(C(F)(F)F)ccn2)c2cccnc12	inactive
Cc1cnc(NC(=O)c2ccc(-c3cccc([N+](=O)[O-])c3)o2)s1	inactive
CN(C)C(=O)c1cccc(-c2csc(N3CCC(C(N)=O)CC3)n2)c1	inactive
Cc1cc2c(s1)c1cnn(Cc3ccc(C(F)(F)F)cc3F)c(=O)c1n2C	inactive
Cc1ccc(NS(=O)(=O)c2ccc3c(ccn3C)c2)cc1C	inactive
Cc1cc(C)nc(NC(=S)N2CCN(c3nnc(C(F)(F)F)s3)CC2)c1	inactive
O=c1c2ccc([N+](=O)[O-])cc2nc2sc(Nc3ccc4c(c3)CCC4)nn12	inactive
Cc1cnc(-c2ccccc2C(C)C)nc1NCC1CCN(c2cccnc2)CC1	inactive
Cc1nc(C(C)N(C)c2ncnc3ccc(-c4ccc5c(c4)OCO5)cc23)cs1 (stereo not given)	inactive
Oc1ccc(/C=C/c2ccccc2)c2cccnc12	inactive
Fc1cc(Nc2nc(-c3ccncc3)nc3ccccc23)ccc1N1CCCCC1	inactive
O=C(Nc1ccc(-c2cn[nH]c2)cc1)Nc1nnc(-c2ccncc2)s1	inactive
Cc1noc(C)c1-c1ccc2ncnc(NCc3cc(F)cc(F)c3)c2c1	inactive
Cc1ccc(Cn2ncc3c4sc(C)cc4n(C)c3c2=O)cc1	inactive
O=C(Nc1ccc(Cl)c(Cl)c1)Nc1nnc(Br)s1	inactive
CC(C)(C)OC(=O)Cc1nnc(-c2cc3ccccc3[nH]2)o1	inactive
COc1ccc(OC)c(C2=Nn3c(nnc3-c3ccccc3OC)SC2)c1	inactive
Cc1c(C(=O)O)[nH]c2c1C(=O)CC(c1ccco1)C2 (stereo not given)	inactive
Oc1c(CN2CCCCC2)cc(COCc2ccccc2)c2cccnc12	inactive
Cc1cc(NC(=S)N2CCN(c3cccc(C(F)(F)F)c3)CC2)nc2ccccc12	inactive
COc1cc(N2C(=O)c3ccccc3C2=O)c2ncccc2c1	inactive
CC(=O)NC(C)c1cc(F)c2cccnc2c1O (stereo not given)	inactive
COc1cc2nc(N3CCN(C)CC3)nc(NCCN(C)C)c2cc1OC	inactive
O=C1CCc2cc(S(=O)(=O)Nc3ccc4ncccc4c3)ccc2N1	inactive
O=C(O)c1ccc(-c2ccc3ncnc(NCCc4cnc[nH]4)c3c2)o1	inactive
